# PubChem BioAssay AID720541 (National Center for Advancing Translational Sciences (NCATS), 2013)
# Out of some 1,300 compounds screened, about 420 (32%) were called active. Roughly 32% stayed inconclusive and do not appear here. Calls come from the whole dose curve; as a rule, active = well fitted inhibition curve with a large enough effect; inconclusive = small, poorly fitted or top-dose-only effect; inactive = no such curve, though single readings can be large or run the other way. Some of the results follow.
# Target: C-terminal-binding protein 1 (Homo sapiens) (UniProt Q13363)
# Assay: qHTS for Inhibitors of the Phosphatase Activity of Eya2: Carboxyl-terminal binding protein (CtBP) Counterscreen for Cherry-picked Compounds; note: nearly all actives have a fitted effect of over 65% in size
# Conditions: purified protein-protein binding, AlphaScreen, 3 h; series mostly up to 46.1 µM; activity change, negative = inhibition: at the top concentration
# How it was run: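 Cherry-picked compounds (final 2.5 nM–46 uM) were incubated 2 h at RT with 25 nM CtBP-6xHIS and 25 nM GST-E1A. Alpha beads (20 ug/mL) were then added for 1 h, light-protected; DMSO and E1A peptide inhibitor wells set the normalization.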
# % is set by controls: 0 for no effect and ±100 for the full control effect; potency is the fitted concentration of half-maximal effect.
SMILES,"activity change, negative = inhibition",Potency
Cc1c(NC(=O)c2ccco2)cccc1C(=O)NN1C(=O)c2ccccc2C1=O,-9.57% (inactive),–
COc1ccc(C(=O)Nc2ccc3nc(C)sc3c2)cc1S(=O)(=O)N1CCOCC1,–,21.3 µM (active)
Brc1ccc(CSc2ccc3nnc(-c4cccnc4)n3n2)cc1,-31.1% (inactive),–
COc1ccc(Nc2nc(C(C)(C)C)nc3c2nnn3Cc2ccccc2Cl)cc1OC,-19% (inactive),–
Cc1cc(Br)c(NC(=O)c2ccccc2[N+](=O)[O-])cc1C,0.85% (inactive),–
NC(=O)[C@@H]1CC2(CC(c3cccc(NC(=O)COc4ccc(Cl)cc4)c3)=NO2)CN1C(=O)COc1ccc(Cl)cc1 (some centres not stated),-2.46% (inactive),–
CCOCCCNC(=O)c1cc2sc(Cl)cc2n1CC,-5.54% (inactive),–
CNc1ccc(/C=C2\C=Cc3ccccc32)cc1OC,–,8.49 µM (active)
CCN(CC)C(=O)c1ccc(O)c(OC)c1,10% (inactive),–
c1ccc2c(c1)nc(Nc1ccc(N3CCCCC3)cc1)c1nncn12,–,15.1 µM (active)
COc1ccc(OC)c(/C=C2\SC(=S)N(NS(=O)(=O)c3ccccc3)C2=O)c1,-14.7% (inactive),–
CCOC(=O)c1cnc2c(C#N)cnn2c1N,–,10.7 µM (active)
O=S(c1cc(Cl)cc(Cl)c1O)c1cc(Cl)cc(Cl)c1O,–,3.38 µM (active)
N#C/C(=C\c1ccc(OC(=O)c2ccccn2)cc1)C(N)=O,–,12 µM (active)
CCN1C(=O)/C(=C2/C=Cc3ccccc3N2CC)SC1=S,–,4.26 µM (active)
Oc1c(C(c2cccs2)N2CCN(c3ccccc3)CC2)sc2ncnn12 (configuration not stated),–,19 µM (active)
CCOc1cc(/C=C2\C(=N)N3N=C(CC)SC3=NC2=O)ccc1OCCOc1ccc(NC(C)=O)cc1,–,3.79 µM (active)
O=C(O)C1=C[C@@H](c2csc3ccccc23)C[C@@H](OCc2ccc(CO)cc2)O1,1.42% (inactive),–
Cc1cccc(NC(=O)COC(=O)c2cccc3c2C(=O)c2ccccc2C3=O)c1C,-11.7% (inactive),–
Nc1nc2nn(-c3ccccc3)nc2c(=O)[nH]1,–,6.01 µM (active)
CNc1nc(-c2ccc3c(c2)CCN3C(=O)c2cccc(F)c2)cs1,-25.3% (inactive),–
Cc1n[nH]c(=S)n(NC(=O)CC(=O)Nn2c(=S)[nH]nc(C)c2=O)c1=O,–,1.2 µM (active)
CCN(CC)c1ccc(N=Cc2cc(Br)ccc2O)cc1,5.98% (inactive),–
CCOC(=O)c1cc(-c2ccc(N3CCOCC3)cc2)nn1-c1ccccc1C(=O)O,1.17% (inactive),–
CCOc1ccc(S(=O)(=O)N2CCN(C)CC2)cc1NC(=O)c1ccccc1F,–,7.57 µM (active)

SMILES,"activity change, negative = inhibition",Potency
CCc1nnc(NS(=O)(=O)c2ccc(NCc3cc(Cl)cc(Cl)c3O)cc2)s1,–,4.26 µM (active)
Cc1cc(=O)n2nc(N3CCCC(C(=O)Nc4ccc(C)c(C)c4)C3)sc2n1 (configuration not stated),-39.8% (inactive),–
Cc1nc2c(C(=O)Nc3ccc(N4CCCC(O)C4)cc3)snc2c(=O)[nH]1 (configuration not stated),-14.4% (inactive),–
COc1cc(NC(=O)c2cccs2)c(OC)cc1NC(=O)Cc1ccccc1,–,7.57 µM (active)
Cc1cn2c(nc(=O)c3cccnc32)s1,–,12 µM (active)
C=C(C)COc1ccc(-c2nc(N)nc(C)c2-c2ccc(OC)cc2)c(O)c1,–,6.01 µM (active)
COc1cccc(OC)c1C(=O)OCC(=O)NCC1CCCCC1,4.69% (inactive),–
COc1ccc(C(=O)N2CCOCC2)cc1S(=O)(=O)N1CCCc2ccccc21,-3.75% (inactive),–
Cc1ccc(C(=O)Oc2ccc(N3C(=O)CCC3=O)c(C)c2)cc1,-13.3% (inactive),–
O=C(Nc1nc(-c2ccccn2)cs1)C1CC(=O)N(c2ccc3c(c2)OCCO3)C1 (configuration not stated),–,6.01 µM (active)
CCOC(=O)CNC(=O)C1CCCN(c2ncccn2)C1 (configuration not stated),12.5% (inactive),–
S=C(NC1CC1)NC1CCCc2ccccc21 (configuration not stated),0.976% (inactive),–
COc1ccc(C(=O)CC(=O)Nc2ccc([N+](=O)[O-])cc2)cc1,-3.78% (inactive),–
O=C(/C=C/c1ccco1)Nc1ccccc1N1CCCC1,-24.3% (inactive),–
CC(C)Cc1nc2oc3c(=O)[nH]cnc3c2c2c1CCC2,–,15.1 µM (active)
Cc1ccc(NC(=O)/C=C/c2ccc3c(c2)OCO3)cc1S(=O)(=O)N1CCOCC1,–,6.75 µM (active)
CCCCn1nc(C(=O)Nc2ccc3c(c2)OCO3)c2ccccc2c1=O,–,15.1 µM (active)
O=C(Nc1ccccc1)C(Cl)C(=O)c1ccccc1 (configuration not stated),-7.71% (inactive),–
CN(C)c1ccc(N=Nc2ccnc3ccccc23)cc1,–,2.13 µM (active)
CCOc1ccc2c(c1)-c1c(ssc1=S)C(C)(C)N2C(=O)CSC1=NCCS1,–,15.1 µM (active)
CC(C)Cn1c(SC(C)C(=O)Nc2ccc(N3CCOCC3)cc2)nc2ccccc21 (configuration not stated),-22.3% (inactive),–
Cc1ccc(O)c(C(=O)c2cnc3c(c2)c(-c2ccc(F)cc2)c(C#N)c(=O)n3C)c1,50.2% (inactive),–
Cc1cc(NC(=O)CS(=O)(=O)c2cn(Cc3cccc(Br)c3)c3ccccc23)no1,-9.1% (inactive),–
O=S(=O)(c1ccc(Cl)s1)N1CCc2ccccc2C1,65.2% (inactive),–
Nc1ccc(O)cc1,–,12 µM (active)

SMILES,"activity change, negative = inhibition",Potency
Cc1cc(NC(=O)c2cccc(N3C(=O)CCC3=O)c2)no1,5.6% (inactive),–
Cn1c(=O)c2c(ncn2CC(=O)Nc2cccc(S(=O)(=O)Nc3ccccc3F)c2)n(C)c1=O,–,8.49 µM (active)
CCOc1ccc(NC(=O)C2CC(=O)N(CCc3ccc(OC)c(OC)c3)C2)cc1OCC (configuration not stated),–,19 µM (active)
CC1=NN(c2ccccc2)C(=O)/C1=C\C=C1/N(C)c2ccccc2C1(C)C,–,9.53 µM (active)
CCC(=O)Nc1nc2c(OC)ccc(OC)c2s1,-9.07% (inactive),–
CN(C)Cc1ccccc1Sc1cccc2ccccc12,-22.5% (inactive),–
O=C(NNC(=O)c1cc2cc(Br)ccc2oc1=O)c1ccc(O)cc1,24.4% (inactive),–
Cc1ccc(C(=O)N/C(=C\c2ccco2)C(=O)NCCCn2ccnc2)cc1,–,3.79 µM (active)
CCCC[C@@]1(C2CCCC2)Cc2cc(OCC(=O)O)c(Cl)c(Cl)c2C1=O,-17.1% (inactive),–
CCN(CC)c1ccc(/C=N/N2CCN(Cc3ccccc3Cl)CC2)cc1,–,8.49 µM (active)
CCn1ccnc1CNCc1cn(-c2cc(C)ccc2C)nc1-c1ccccc1,–,8.49 µM (active)
COc1cc(C(=S)N2CCOCC2)ccc1OC(=O)c1ccc([N+](=O)[O-])cc1[N+](=O)[O-],–,10.7 µM (active)
S=C(NCCCc1cnc[nH]1)NCCCN(Cc1ccc(Cl)cc1)c1ccc(-c2ccccc2)cn1,–,15.1 µM (active)
CN(C)c1ccc(C(CNS(=O)(=O)c2ccc(F)c(F)c2)c2c[nH]c3ccccc23)cc1 (configuration not stated),-19.8% (inactive),–
NC(=O)C1CCN(c2oc(-c3cccs3)nc2S(=O)(=O)c2ccc(Br)cc2)CC1,-14.9% (inactive),–
COc1ccc(F)cc1-c1cc(NC=O)c2ncc(-c3cccc(C(F)(F)F)c3)n2c1,-11.4% (inactive),–
COc1ccccc1-n1c(SCC(=O)Nc2cc(C)on2)nc2c(c1=O)SCC2,-4.85% (inactive),–
Oc1[nH]c2ccccc2c1N=Nc1nc2ccccc2s1,-4.03% (inactive),–
Nc1[nH]nc2ncc3cc4ccccc4nc3c12,–,10.7 µM (active)
Cc1c(CC(=O)N[C@@H](C)C(=O)O)c(=O)oc2cc3occ(-c4ccccc4)c3cc12,–,6.75 µM (active)
O=C(NC1CCCC1)c1cc(=O)[nH]c2ccccc12,20.1% (inactive),–
O=c1cc(Nc2ccc3c(c2)OCO3)[nH]c(=O)n1-c1ccc(Br)cc1,-29.6% (inactive),–
CCOC(=O)N1CCC(NC(=O)c2cc3c(-c4ccccc4F)nn(C)c3s2)CC1,6.05% (inactive),–
O=C1/C(=C/c2ccco2)SC(=S)N1c1cccnc1,–,15.1 µM (active)
O=C1N=c2ccccc2=C1c1sc(Nc2cccc(O)c2)nc1O,-25.1% (inactive),–

SMILES,"activity change, negative = inhibition",Potency
CC1=CC(C)(C)Nc2ccc(OC(=O)CN3C(=O)c4ccccc4C3=O)cc21,9.89% (inactive),–
COc1cc(NC(=O)c2cccs2)c(OC)cc1NC(=O)CCn1nnc2ccccc21,–,12 µM (active)
CC(C)c1ccc(C2c3[nH]c4ccccc4c3C[C@H]3C(=O)N(c4ccccc4C(=O)N4CCC[C@H]4C(=O)O)C(=O)N23)cc1 (some centres not stated),-23.3% (inactive),–
N#Cc1c2nc3ccccc3nc2n2cc(NC(=O)c3ccc(F)cc3)ccc12,–,3.79 µM (active)
O=C(NCc1ccc2c3c(cccc13)C(=O)N2)c1cccs1,-16.3% (inactive),–
Cc1cc(C)n2nc(SCCOc3ccccc3F)nc2n1,–,12 µM (active)
CN(C)c1ccc2c(c1)C(=NO)c1ccccc1-2,–,16.9 µM (active)
Cc1ccc(NC(=O)CN2C(=O)S/C(=C\c3cc(Cl)c(OCC(=O)O)c(Cl)c3)C2=O)cc1,–,15.1 µM (active)
S=C(Nc1ccc2c(c1)OCCO2)Nc1ccc2c(c1)OCO2,-13.5% (inactive),–
COc1cc(NC(=O)CSc2ccc(-c3ccccn3)nn2)cc(OC)c1,–,1.9 µM (active)
CCN1CCN(c2ncnc3scc(-c4ccc(C)cc4)c23)CC1,-13.6% (inactive),–
COc1cc(NC(=O)c2cccs2)c(OC)cc1NC(=O)CCC(=O)Nc1ccc2ncccc2c1,–,1.69 µM (active)
Cc1ccc(-c2csc(NC(=O)c3ccccc3F)c2C(=O)O)cc1,–,9.53 µM (active)
Cc1ccc(Nc2nc(-c3cccnc3)nc3ccccc23)cc1,-23.4% (inactive),–
Cc1c(CCC(=O)O)c(=O)oc2c(C)c(OCc3cc4c(cc3Cl)OCO4)ccc12,–,13.5 µM (active)
Cc1cc(NS(=O)(=O)c2ccc(NC(=O)c3cc4c(=O)n5ccccc5nc4s3)cc2)nc(C)n1,–,6.75 µM (active)
CC(=O)Nc1ccc(NC(=O)COc2ncnc3ccccc23)cc1,23% (inactive),–
COc1cc(/C=C2\C(C)=C(C#N)c3nc(N)c(C#N)c(C)c32)ccc1OCC(=O)O,–,8.49 µM (active)
Cc1cc(C)c(OCCCCN(C)Cc2ccccc2)c(C)c1,58.5% (inactive),–
CCOc1ccc(NC(=O)COc2cccc3cccnc23)cc1S(=O)(=O)N1CCCC1,–,16.9 µM (active)
Cc1c(CCO)c(=O)n(-c2ccccc2)n1S(=O)(=O)c1c(Cl)cc(Cl)cc1Cl,-25.3% (inactive),–
O=C(C1CCN(c2nnc(-n3cccc3)s2)CC1)N1CCOCC1,3.78% (inactive),–
